Reference: PubChem BioAssay (Tox21)
The source made the active and inactive calls. Where a call stands in place of a potency, no number is given. The call rests on the fitted dose curve.

target: Acetylcholinesterase (Homo sapiens) (UniProt P22303); assay: Acetylcholinesterase (AChE) small molecule antagonists: enzyme-based qHTS assay with human liver microsomes (AID 1347399); settings: Potency: qHTS inhibition; outcome: qHTS inhibition; series mostly up to 115 µM; further: nearly all actives have a fitted effect of over 60% in size
Sequence (P22303 whole entry, looked up): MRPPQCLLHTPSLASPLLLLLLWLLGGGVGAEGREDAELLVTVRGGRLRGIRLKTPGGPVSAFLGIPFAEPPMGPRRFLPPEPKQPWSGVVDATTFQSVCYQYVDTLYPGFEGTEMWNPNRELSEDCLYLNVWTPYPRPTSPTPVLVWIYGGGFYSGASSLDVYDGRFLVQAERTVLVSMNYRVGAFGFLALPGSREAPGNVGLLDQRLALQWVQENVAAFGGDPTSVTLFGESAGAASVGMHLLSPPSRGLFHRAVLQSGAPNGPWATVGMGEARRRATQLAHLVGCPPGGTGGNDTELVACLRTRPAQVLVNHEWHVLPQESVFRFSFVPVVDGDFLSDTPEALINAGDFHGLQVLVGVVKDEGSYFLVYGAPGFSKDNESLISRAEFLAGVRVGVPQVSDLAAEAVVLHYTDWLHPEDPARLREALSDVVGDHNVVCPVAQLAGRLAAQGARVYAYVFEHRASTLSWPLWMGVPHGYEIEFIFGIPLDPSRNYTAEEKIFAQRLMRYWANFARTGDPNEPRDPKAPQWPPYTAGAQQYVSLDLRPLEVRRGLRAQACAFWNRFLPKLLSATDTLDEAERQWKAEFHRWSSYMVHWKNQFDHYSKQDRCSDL
In short: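 Recombinant human AChE (50 mU/mL in the enzyme mix) and human liver microsomes (0.25 mg/mL final) were preincubated with compound and NADPH (0.25 mg/mL final) for 30 min at 37 C. Acetylthiocholine/DTNB was then added; thiocholine was read colorimetrically after 10 min at room temperature.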

Question: Which Potency does the source give for `C#Cc1ccc(-c2ccccc2F)cc1` here?
Answer: inactive

Question: Which Potency does the source give for `CC(=O)SCc1ccco1` here?
Answer: inactive

Question: Which Potency does the source give for `C=CC(C)(O)CCC=C(C)C` (stereo not given) here?
Answer: inactive

Question: For `CCOC(/C=C(\C)CCC=C(C)C)OCC`, which Potency is on record?
Answer: inactive

Question: For `CC(C)(C)OC(=O)c1cccc(N)c1`, which Potency is on record?
Answer: inactive

Question: How did the Potency turn out when `C/C=C/C(=O)OCC(C)C` was run?
Answer: inactive

Question: `NNc1nc(-c2ccccc2)cs1` was tested. Which Potency did it give?
Answer: inactive

Question: With `CCS(=O)(=O)CCn1c([N+](=O)[O-])cnc1C` as the compound, how does the Potency read?
Answer: inactive

Question: With `CC(C)(C)NC(N)=O` as the compound, how does the Potency read?
Answer: inactive

Question: With `C[C@H]1C[C@H]2[C@@H]3CCC4=CC(=O)C=C[C@]4(C)[C@@]3(Cl)[C@@H](O)C[C@]2(C)[C@@]1(O)C(=O)CO` as the compound, how does the Potency read?
Answer: inactive

Question: For `Oc1ccc(C2(c3ccc(O)c(C4CCCCC4)c3)CCCCC2)cc1C1CCCCC1`, which Potency is on record?
Answer: inactive

Question: For `COc1ccccc1C=O`, which Potency is on record?
Answer: inactive

Question: With `Nc1ccc(C(=O)Nc2ccccc2N)cc1` as the compound, how does the Potency read?
Answer: inactive

Question: With `CC(=O)Oc1cccc2c1C(=O)c1c(OC(C)=O)cc(C(=O)O)cc1C2=O` as the compound, how does the Potency read?
Answer: inactive

Question: How did the Potency turn out when `CCCOc1ccccc1-c1nc2n[nH]nc2c(=O)[nH]1` was run?
Answer: inactive

Question: `CCOC(=O)C1=C[C@]2(CC)CCCN3CCc4c(n1c1ccccc41)[C@@H]32` was tested. Which Potency did it give?
Answer: inactive

Question: With `CCCSSCCC` as the compound, how does the Potency read?
Answer: inactive

Question: For `O=C(CCCl)NCc1ccccc1`, which Potency is on record?
Answer: inactive

Question: With `C=C[C@H]1CN2CC[C@H]1C[C@H]2[C@H](O)c1ccnc2ccc(OC)cc12` as the compound, how does the Potency read?
Answer: inactive

Question: How did the Potency turn out when `Cc1ccccc1C(=O)N1CC/C(=N\OS(=O)(=O)O)c2ccc(Cl)cc21` was run?
Answer: inactive

Question: `CCCCCCCCCCCc1ccccc1` was tested. Which Potency did it give?
Answer: inactive

Question: For `CC(c1cc(C(C)(C)C)cc(C(C)(C)C)c1O)c1cc(C(C)(C)C)cc(C(C)(C)C)c1O`, which Potency is on record?
Answer: inactive

Question: `CC(C)OC(=O)COc1ccc(Cl)cc1Cl` was tested. Which Potency did it give?
Answer: inactive

Question: With `O=C(O)CCCl` as the compound, how does the Potency read?
Answer: inactive

Question: Which Potency does the source give for `O=c1oc2cc(O)ccc2c2oc3cc(O)ccc3c12` here?
Answer: inactive

Question: `CC(C)(c1ccc(Oc2ccc(N)cc2)cc1)c1ccc(Oc2ccc(N)cc2)cc1` was tested. Which Potency did it give?
Answer: inactive

Question: How did the Potency turn out when `CCCCCCCCCCC=CC1CC(=O)OC1=O` (stereo not given) was run?
Answer: inactive

Question: Which Potency does the source give for `Oc1c(Cl)cc(Cl)cc1Sc1cc(Cl)cc(Cl)c1O` here?
Answer: inactive

Question: Which Potency does the source give for `CC1(C)S[C@@H]2[C@H](NC(=O)COc3ccccc3)C(=O)N2[C@H]1C(=O)O` here?
Answer: inactive

Question: With `CCCCC(=O)O` as the compound, how does the Potency read?
Answer: inactive

Question: For `OC(CCN1CCCCC1)(c1ccccc1)C1CCCCC1` (stereo not given), which outcome is on record?
Answer: inactive

Question: With `O=C1c2ccccc2C(=O)N1CCl` as the compound, how does the Potency read?
Answer: inactive

Question: For `CCCCCCCCCCCCN1CCCCCC1=O`, which Potency is on record?
Answer: inactive

Question: Which Potency does the source give for `OCc1c2ccccc2cc2ccccc12` here?
Answer: inactive

Question: `Oc1ccccc1F` was tested. Which Potency did it give?
Answer: inactive

Question: For `Nc1ccc2c(O)cc(S(=O)(=O)O)cc2c1`, which Potency is on record?
Answer: inactive

Question: `CCCN1C=CN(C)C1` was tested. Which Potency did it give?
Answer: inactive

Question: For `COc1ccc(C(=O)N2CCN(CC(=O)N3CCOCC3)CC2)cc1`, which Potency is on record?
Answer: inactive

Question: How did the Potency turn out when `C=COCC1CCC(CO)CC1` (stereo not given) was run?
Answer: inactive

Question: `C[C@]12CCC(=O)C=C1CC[C@@H]1[C@@H]2C(=O)C[C@@]2(C)[C@H]1CC[C@]2(O)C(=O)CO` was tested. Which Potency did it give?
Answer: inactive
